The text below walks through data of PubChem BioAssay (NCI).

About 83,000 compounds went through this panel and 20% of them were active in at least one assay; those are over-represented in the sample as a whole.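 In brief: 96-well plates, 48 h treatment, single concentration, percent growth endpoint.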 Unmarked numbers belong to inactive results. Calls of active or inactive are those of the source.

This experiment relates to BT-549 breast. As to the kind of experiment: NCI-60 one-dose screen, 48 h (100 = growth as untreated, 0 = no growth, -100 = all killed). The settings on record: 10 µM unless noted. Here is the method: Growth inhibition of the BT-549 human tumor cell line is measured as a screen for anti-cancer activity. Cells are grown in 96 well plates and exposed to the test compound for 48 hours. Compounds are tested at a single concentration, which is 10^-5 M for most compounds. The reported endpoint is percent growth (GI% or GIPRCNT), where numbers from 0 - 100% represent growth inhibition, and numbers from -100% - 0 represent cell death. For example, a value of 40 represents 60% growth inhibition. A value of 0 means no net growth occurred over the course of the experiment. A value of -40 indicates 40% of cells at the beginning of the experiment died by the end of the experiment. A value of -100 means all cells are dead at the end of the experiment.
NCI-60 Human Tumor Cell Lines Screen was performed using the standard one-dose NCI protocol, which is described in more detail at https://dtp.cancer.gov/discovery_development/nci-60/default.htm.
Compounds with GIPRCNT values below 10 were considered active. Activity score was based on GIPRCNT using the following formula: […]
Score is 0 for GIPRCNT values of 100 or above, 50 for GIPRCNT values of 0, and 100 for GIPRCNT values of -100.
As to `COc1ccc(-c2cc(C(=O)N=Nc3c(O)[nH]c4ccccc34)no2)cc1`, the growth is 109%. Then `C=C1C(=O)O[C@H]2[C@H]1CC/C(Cn1cc(Cn3ccc4cc(Cl)ccc43)nn1)=C\CC[C@@]1(C)O[C@@H]21`, with 22.8%. The result for `NCc1cn2cc(Cl)sc2n1` reads 111%. The result for `COC(=O)[C@@H]1CC[C@]2(C)[C@H](CC[C@@H]3O[C@@]32C)[C@@]1(C)CC(=O)c1ccoc1` reads 105%; that for `CCCCCCCCCC(=O)Oc1ccc(/C(=C(/C)c2ccccc2)c2ccc(OCCN3CCCC3)cc2)cc1`, 24.5%; that for `Cc1ccc2c(c1)n([O-])c1cc(Cl)ccc1[n+]2=O`, 108%. On to `CCN(CC)C12CCCCC1(C)C(C#N)(C#N)C(C#N)=C(N)O2` (stereo not given), for which the growth is 103%.

`Cc1ccc(Nc2nc(N)nc(Nc3ccc4ccccc4c3)n2)cc1`: the growth is 48.1%. The result for `CCc1ccc(C(c2ccc(CC)cc2)C(Cl)(Cl)CCl)cc1` reads 116%; that for `O=C(CO[N+](=O)[O-])Nc1ccc(C(=O)/C=C/c2ccc(Cl)cc2)cc1`, 18.9%. With `COC1C/C(=N\O)C2OC(c3ccccc3)OCC2O1` (stereo not given), the growth is 105%. The result for `CS(=O)CCCCCN=C=S` (stereo not given) reads 2.12% (active); that for `COc1ccc(-c2nn(-c3ccccc3)cc2/C=C/C(=O)OCc2cn(-c3ccc(F)c(Cl)c3)nn2)cc1`, 101%.

`CN1CCN(Cc2ccc(NC(=O)c3cncc(C#Cc4cnc(N)c5cccnc45)c3)cc2C(F)(F)F)CC1`: the growth was 38.9%. Then `COc1cc(/C=C2\CN(C(=O)CCN3CCC(=NO)CC3)C/C(=C\c3cc(OC)c(OC)c(OC)c3)C2=O)cc(OC)c1OC`, with -81.4% (active); and `O=C(/C=C/c1cc2ccccc2[nH]c1=O)/C=C/c1cc2ccccc2[nH]c1=O`, with -45.5% (active); and `COc1ccc(C2CC(=O)Nc3c2c(C)nn3-c2nc3ccccc3[nH]2)cc1` (stereo not given), with 113%. With `CC1=C(NCCN2CCCC2)C(=O)c2c(OCc3cccc(Cl)c3)cccc2C1=O`, the growth was 14.5%. The result for `Nc1ccc(Nc2nccc(-c3ccc4ccccc4c3)n2)cc1` reads 57.7%.

For `O=C1c2c[n+](Cc3ccccc3)ccc2-c2nc3ccccc3c3ccnc1c23`, the growth is -30.7% (active). Then `COc1cnc2c(c1)C(=O)c1c-2n(CCCN2CCNCC2)c(=O)c2cc([N+](=O)[O-])ccc12`, with 21.7%. For the compound `NC(=S)N/N=C/c1ccc(OCc2ccccc2)cc1`, the growth is 58.4%.

On to `Cc1ccc(SCN2CCN(c3cccc(Cl)c3)CC2)cc1`, for which the growth was 62.7%. In the case of `Cc1ccc(C2CC3c4ccccc4C2C2CCCCN32)cc1` (stereo not given), the growth is 57.4%. Then `O=[N+]([O-])c1cccc(-c2nc3sccn3c2-c2ccnc(NCCCNS(=O)(=O)c3cccc(F)c3)n2)c1`, with -16.8% (active); and `O=C(O)c1c([N+](=O)[O-])cnc2ccccc12`, with 96.7%. On to `COc1ccc(/C=C/C(=O)c2ccc(NC(=O)c3cc4cc5ccccc5nc4s3)cc2)cc1OC`, for which the growth was 104%. On to `CC1(C)OCC2OC3(C(=O)O)OC(C)(C)OC3C2O1` (stereo not given), for which the growth is 105%. The result for `COc1cccc(/C=C2/C(=O)N(Cc3ccco3)SC2=S)c1OC` reads 89.7%; that for `C/C(=C(/c1ccc(O)cc1)c1ccc(OCCN2CCCC2)cc1)c1ccccc1`, 64%; that for `O=C1/C(=C\c2cn(C(=O)c3ccc(Cl)cc3)c3ccccc23)c2ccccc2N1c1c(Cl)cccc1Cl`, 107%. For `COc1ccc(/C=N\NC(=O)CN2CCN(c3cc4c(cc3F)c(=O)c(C(=O)N/N=C/c3ccc(OC)cc3)cn4C3CC3)CC2)cc1`, the growth was 88.5%.

In the case of `CN1/C(=C\C=C\C2=[N+](C)c3ccccc3C2(C)C)C(C)(C)c2ccccc21`, the growth is -17.7% (active).

In the case of `CCCCNP1(NCCCC)=NP(NCCCC)(NCCCC)=NP(NCCCC)(NCCCC)=NP(NCCCC)(NCCCC)=N1`, the growth is 45.4%. Then `CCN(CC)CCCNc1cc(OC)cc2nc3cc(Cl)ccc3nc12`, with 2.46% (active); and `CSc1nc(NCCO)c(C#N)c(-c2cccc(N)c2)n1`, with 98%.

As for `O=C([C@@H](COCc1ccccc1)N1C(=O)[C@@H](N2C(=O)OC[C@@H]2c2ccccc2)[C@H]1/C=C/c1ccccc1)N1CCC(CCN2CCCCC2)CC1`, the growth was 90%. The result for `Cc1ccc(S(=O)(=O)n2cc(-c3csc(-c4cn(C)c5ncccc45)n3)c3ccccc32)cc1` reads 66.9%. The result for `Nc1nc(SCc2ccccc2)c2ncn(C3CCCC3)c2n1` reads 116%.

As for `c1ccc2sc(SCCCn3ccnc3)nc2c1`, the growth is 96.8%.
